Our source for the growth values is PubChem BioAssay (NCI).

Some test systems named below: EKVX NSCLC; SN12C renal; UO-31 renal; TK-10 renal; ACHN renal; CAKI-1 renal; A498 renal; CCRF-CEM leukemia; MOLT-4 leukemia; SK-MEL-2 melanoma.
Holding throughout (assay): NCI-60 one-dose screen, 48 h (100 = growth as untreated, 0 = no growth, -100 = all killed)

Where “and” joins values, the source holds several entries; their conditions need not be identical. Equal values may be shown once. The panel holds about 83,000 compounds, 20% with a hit somewhere; the sample as a whole holds those more often.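 Negative percent growth values reflect cell death: -40 means 40% of the cells present at the start died, and -100 means all died.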 Calls of active or inactive are those of the source. How the source made its calls: active means growth percent below 10; inactive means the rest.

For `COc1cccc2c1C(=O)c1c(O)c3c(c(O)c1C2=O)C[C@@](O)(C(=O)CO)C[C@@H]3OC1CC(N)C(O)C(C)O1` (stereo not given in full), the growth was 102% (inactive) with EKVX NSCLC (0.0025 µM); 65.8% (inactive) with EKVX NSCLC (1 µM); 88.8% (inactive) in the assay with EKVX NSCLC (2.5 µM); 24.6% (inactive) in the assay with EKVX NSCLC (10 µM); 104% (inactive) in the assay on SN12C renal (0.0025 µM); -4.11% (active) in the assay with SN12C renal (1 µM). The growth in the assay with SN12C renal (2.5 µM) is 2.46% (active); in the assay on SN12C renal (10 µM), 12% (inactive); with UO-31 renal (0.0025 µM) it was 87.1% (inactive); in the assay with UO-31 renal (1 µM), 61.3% (inactive); in the assay on UO-31 renal (2.5 µM) it was 67.3% (inactive); with UO-31 renal (10 µM), 4.05% (active). The growth in the assay on TK-10 renal (1 µM) is 63.3% (inactive); in the assay with TK-10 renal (2.5 µM), 57.7% (inactive); with TK-10 renal (10 µM), 25.4% (inactive); in the assay on ACHN renal (0.0025 µM), 102% (inactive); with ACHN renal (1 µM), 19.6% (inactive); in the assay with ACHN renal (2.5 µM), 35.6% (inactive). For the same compound, the growth was -13.8% (active) in the assay with ACHN renal (10 µM); 45% (inactive) with CAKI-1 renal (1 µM); 17.6% (inactive) with CAKI-1 renal (2.5 µM); -28.9% (active) in the assay with CAKI-1 renal (10 µM); 93.5% (inactive) in the assay with A498 renal (0.0025 µM); 76.5% (inactive) in the assay with A498 renal (1 µM). Further, the growth in the assay on A498 renal (2.5 µM) is 52.6% (inactive); with CCRF-CEM leukemia (0.0025 µM), 104% (inactive); in the assay on CCRF-CEM leukemia (1 µM), 26.8% (inactive); with CCRF-CEM leukemia (2.5 µM), 53.3% (inactive); with CCRF-CEM leukemia (10 µM) it was -11.8% (active); in the assay on MOLT-4 leukemia (0.0025 µM) it was 94.5% (inactive). For the same compound, the growth was 5.51% (active) with MOLT-4 leukemia (1 µM), -21.6% (active) in the assay with MOLT-4 leukemia (2.5 µM) and -12% (active) with MOLT-4 leukemia (10 µM).
For the compound `CCCCCCCCCCCC[N+](C)(C)Cc1ccccc1`, the growth in the assay on SK-MEL-2 melanoma (10 µM) is -11.9% (active); with SN12C renal (10 µM), 10.1% (inactive); in the assay on UO-31 renal (10 µM), 55.4% (inactive); in the assay with TK-10 renal (10 µM) it was -1.57% (active); in the assay on ACHN renal (10 µM), 78.7% (inactive); with CAKI-1 renal (10 µM), 82.1% (inactive). Also, the results for the growth in the assay on A498 renal (10 µM), in the assay with CCRF-CEM leukemia (10 µM) and with MOLT-4 leukemia (10 µM) were 79% (inactive), -15.9% (active) and -21.9% (active), respectively.
Turning to `Cc1cc(O)c(C(C)C)cc1Cl`, the growth in the assay on EKVX NSCLC (10 µM) was 103% (inactive); in the assay on SN12C renal (10 µM) it was 104% (inactive); with UO-31 renal (10 µM) it was 89.8% (inactive); in the assay on TK-10 renal (10 µM), 97.6% (inactive); with ACHN renal (10 µM), 106% (inactive); in the assay on CAKI-1 renal (10 µM), 99.7% (inactive). Besides, the growth is 118% (inactive) with A498 renal (10 µM), 104% (inactive) with CCRF-CEM leukemia (10 µM) and 99% (inactive) with MOLT-4 leukemia (10 µM).
For the compound `CC(=O)Nc1cc(C)ccc1C`, the growth in the assay on EKVX NSCLC (10 µM) is 99.9% (inactive); in the assay with SN12C renal (10 µM), 101% (inactive); in the assay with UO-31 renal (10 µM), 88.1% (inactive); in the assay on TK-10 renal (10 µM), 96.2% (inactive); with ACHN renal (10 µM) it was 106% (inactive); in the assay with CAKI-1 renal (10 µM) it was 98.6% (inactive). The growth was 83.8% (inactive) in the assay with A498 renal (10 µM), 128% (inactive) in the assay with CCRF-CEM leukemia (10 µM) and 110% (inactive) in the assay with MOLT-4 leukemia (10 µM).
Consider `COC1OCC(O)C(O)C1O` (stereo not given), for which the growth with SK-MEL-2 melanoma (10 µM) is 114% (inactive); with EKVX NSCLC (10 µM), 99.1% (inactive); with SN12C renal (10 µM), 103% (inactive); in the assay on UO-31 renal (10 µM) it was 86.2% (inactive); in the assay on TK-10 renal (10 µM), 92.9% (inactive); with ACHN renal (10 µM), 111% (inactive). Moreover, the growth in the assay on CAKI-1 renal (10 µM) is 89.7% (inactive); in the assay with A498 renal (10 µM), 84.5% (inactive); in the assay on CCRF-CEM leukemia (10 µM) it was 107% (inactive); with MOLT-4 leukemia (10 µM) it was 101% (inactive).
As to `O=C(O)COc1ccc(OCC(=O)O)cc1`, the growth in the assay with EKVX NSCLC (10 µM) was 51.8% (inactive); in the assay with SN12C renal (10 µM), 2.58% (active); in the assay on UO-31 renal (10 µM), 50.5% (inactive); in the assay on TK-10 renal (10 µM) it was 20.6% (inactive); in the assay on ACHN renal (10 µM), 30.1% (inactive); in the assay with CAKI-1 renal (10 µM), 90.7% (inactive). The values for the growth in the assay with A498 renal (10 µM), in the assay with CCRF-CEM leukemia (10 µM) and with MOLT-4 leukemia (10 µM) were -14.2% (active), 2.46% (active) and 9.12% (active), respectively.
Regarding `CC1=CC(C)=Nc2ccc(Cl)cc2N1`, the growth is 108% (inactive) in the assay on EKVX NSCLC (10 µM); 104% (inactive) in the assay with SN12C renal (10 µM); 85.9% (inactive) in the assay on UO-31 renal (10 µM); 117% (inactive) with TK-10 renal (10 µM); 105% (inactive) with ACHN renal (10 µM); 89.8% (inactive) in the assay with CAKI-1 renal (10 µM). In addition, the growth in the assay with A498 renal (10 µM) is 106% (inactive); with CCRF-CEM leukemia (10 µM), 93.9% (inactive); in the assay on MOLT-4 leukemia (10 µM), 97.5% (inactive).
Consider `Nc1nc(=S)c2ncn(C3OC(CO)C(O)C3O)c2[nH]1` (stereo not given), for which the growth in the assay on SK-MEL-2 melanoma (10 µM) is 93% (inactive) and 15.6% (inactive); in the assay with EKVX NSCLC (10 µM) it was 110% (inactive) and 23.3% (inactive); with SN12C renal (10 µM), 107% (inactive) and 26% (inactive); with UO-31 renal (10 µM) it was 95.4% (inactive) and 19.8% (inactive); in the assay with TK-10 renal (10 µM), 120% (inactive) and -8.09% (active); in the assay on ACHN renal (10 µM) it was 112% (inactive) and 17.2% (inactive). Also, the growth in the assay with CAKI-1 renal (10 µM) is 113% (inactive) and -8.94% (active); in the assay on A498 renal (10 µM), 125% (inactive) and 29.6% (inactive); in the assay on CCRF-CEM leukemia (10 µM), 96.4% (inactive) and 24.2% (inactive); with MOLT-4 leukemia (10 µM) it was 100% (inactive) and 13.4% (inactive).
As for `O=c1ccn(C2CC(O)C(COC(c3ccccc3)(c3ccccc3)c3ccccc3)O2)c(=O)[nH]1` (stereo not given), the growth with SK-MEL-2 melanoma (100 µM) is 26% (inactive); in the assay with EKVX NSCLC (100 µM), 52.8% (inactive); in the assay with SN12C renal (10 µM), 95.9% (inactive); in the assay on SN12C renal (100 µM), 38.8% (inactive); in the assay on UO-31 renal (10 µM), 54.6% (inactive); in the assay on UO-31 renal (100 µM), 37.1% (inactive). Besides, the growth was 95.4% (inactive) with TK-10 renal (10 µM); 87.8% (inactive) in the assay on TK-10 renal (100 µM); 86.4% (inactive) in the assay on ACHN renal (10 µM); 56.9% (inactive) with ACHN renal (100 µM); 127% (inactive) in the assay on CAKI-1 renal (10 µM); 30.3% (inactive) in the assay with CAKI-1 renal (100 µM). Moreover, the growth in the assay with A498 renal (10 µM) was 98.6% (inactive); with A498 renal (100 µM) it was 102% (inactive); in the assay on CCRF-CEM leukemia (100 µM) it was 45.5% (inactive); in the assay on MOLT-4 leukemia (10 µM), 67.1% (inactive); in the assay with MOLT-4 leukemia (100 µM) it was 9.6% (active).
